Laboratory results reported in PubChem BioAssay (NCATS).
Several values for one entry are separate records, joined by “and”; a condition that tells them apart may be missing. Equal values may be shown once. Records with an inconclusive call do not appear. Activity calls are given as the source filed them. Unless noted, calls come from the whole dose curve; as a rule, active = well fitted curve in either direction with a large enough effect (not every such curve was filed as active); inconclusive = small, poorly fitted or top-dose-only effect, or another doubt; inactive = flat fitted curve, though single readings scatter.

Legend:
[1] = AP1 Signaling Pathway (AID 357);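 note: ME-180 reporter cells stimulated with EGF at its EC50 level; % is set by controls: 0 for no effect and ±100 for the full control effect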
Summary of the method: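 First, ME-180 AP-1-bla cells were cultured overnight at 37 °C in low-serum Opti-MEM. Next, titrated compounds with EC50 EGF were incubated 5 hours. Finally, CCF4 was added for 2.5 hours and the 460/530 nm ratio recorded.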

[2] = NFAT Signaling Pathway (AID 444);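 note: carbachol stimulus at about its EC50 of 1 µM final; % is set by controls: 0 for no effect and ±100 for the full control effect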
Summary of the method: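 Jurkat cells with NFAT-driven β-lactamase reporter and co-expressed M1 receptor, stimulated with carbachol (final 1 uM, ~EC50), compound titration, 5 h at 37 °C. CCF4 loaded 1 h at RT; 460/530 nm ratio gave %activity and AC50.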

[3] = Stat Signaling Pathway (AID 446); settings: ME-180 SIE beta-lactamase reporter, IL-6 stimulated, 5 h;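 note: ME-180 cervical cancer cells given 40 pM IL-6 alongside compound; SIE-controlled beta-lactamase reporter measured as 460/530 nm FRET emission ratio; % is set by controls: 0 for no effect and ±100 for the full control effect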
Summary of the method: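 Reporter line: ME-180 cervical carcinoma, SIE-beta-lactamase. Treatment: compound with 40 pM IL-6, 5 hrs, 37 C, in low-serum OPTI-MEM with 10 mM HEPES pH 7.3. Detection: 460/530 nm fluorescence.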

[4] = molecular target: Mitogen-activated protein kinase 10 (Mus musculus) (UniProt Q61831); experiment: JNK3 AlphaScreen Assay (AID 530);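 note: kinase came from lysate of stimulated human HepG2 cells; signal reports phosphorylation of biotinylated GST-cJun 1-79 at Ser73 with 10 µM ATP; % is set by controls: 0 for no effect and ±100 for the full control effect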
Summary of the method: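 qHTS format: compounds tested as titrations against IL-1beta/TNF-alpha-activated HepG2 lysate JNK3 with biotin-GST-cJun substrate and 10 uM ATP at room temperature. Loss of anti-phospho-cJun AlphaScreen signal indicates inhibition.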

[5] = molecular target: 3',5'-cyclic-AMP phosphodiesterase 4B (Homo sapiens) (UniProt Q07343); experiment: qHTS Assay for Inhibitors of PDE-IV (AID 607; active = well fitted activation curve with a large enough effect in the main read-out, with a control signal flat, not every such curve was filed as active; note: % of control where 0% means no effect)
Summary of the method: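 Cell-based read-out of cAMP via a modified cyclic nucleotide-gated channel and membrane potential dye (535/590 nm) in HEK293 cells expressing PDE4 endogenously. Compounds tested up to 22.9 uM final; 100 uM RO 20-1724 reference.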

[6] = molecular target: Cytochrome P450 1A2 (Homo sapiens) (UniProt P05177); experiment: p450-cyp1a2 (AID 410; calls by dose curve; note: potency is the fitted concentration of half-maximal effect)
Summary of the method: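 Inhibition was calculated relative to 57 uM furafylline (full inhibition). The reaction used human CYP1A2 at 20nM with Luciferin-ME at its Km, 100uM, driven by an NADPH-regenerating system for 60 min at room temperature.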

[7] = Cell Viability - BJ (AID 421; calls by dose curve;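 note: potency is the fitted concentration of half-maximal effect; cells exposed to compound for 40 hours at 37 °C before readout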); settings: BJ fibroblast viability, qHTS
Summary of the method: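 Cytotoxicity as drop in intracellular ATP (CellTiter-Glo, 20 min RT) after 40 hr compound exposure of BJ fibroblasts at 37 °C. Titrations scaled between DMSO and 100 uM tamoxifen, Hill-fitted for AC50.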

[8] = Cell Viability - Jurkat (AID 426;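 active = dose-dependent loss of cell ATP signal giving a full or clear fitted curve, ranked by lower potency value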; note: potency is the fitted concentration of half-maximal effect); settings: qHTS
Summary of the method: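 Seed 5000 Jurkat E6-1 cells/well; add compound; incubate 40 hr at 37 °C; add CellTiter-Glo; wait 20 min at room temperature; read luminescence. Fit concentration-response with Hill equation for AC50.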

[9] = Cell Viability - Hek293 (AID 427;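 active = compounds whose dose-response curve shows a full or clear partial loss of cell viability, called from curve shape rather than a numeric limit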;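 note: potency is the fitted concentration of half-maximal effect; cells exposed to compound for 40 hours at 37 °C before reading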); settings: qHTS
Summary of the method: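 Luminescent ATP content (CellTiter-Glo, 20 min at room temperature) was measured after a 40 hr, 37 °C compound exposure of HEK293 cells. AC50 values came from Hill-equation fits of qHTS concentration-response data normalized to DMSO and 100 uM tamoxifen.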

[10] = Cell Viability - HepG2 (AID 433; calls by dose curve;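 note: potency is the fitted concentration of half-maximal effect; potency for ATP loss meaning cytotoxicity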); settings: qHTS
Summary of the method: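 Cytotoxicity read as ATP loss (CellTiter-Glo luminescence) after 40 hr compound exposure of HepG2, 1500 cells/well, 37 °C. AC50 by Hill equation; 0% set by DMSO, 100% inhibition by 100 uM tamoxifen.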

[11] = Cell Viability - MRC5 (AID 434; calls by dose curve;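 note: potency is the fitted concentration of half-maximal effect; potency reflects cytotoxicity seen as loss of intracellular ATP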); settings: MRC5 lung fibroblast viability, qHTS
Summary of the method: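 MRC5 normal human lung fibroblasts, 1500 cells/well, exposed to compound for 40 hr at 37 C. Cellular ATP was read by CellTiter-Glo luminescence; data normalized to DMSO and 100 uM tamoxifen, with AC50 from Hill fits.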

[12] = Cell Viability - SK-N-SH (AID 435; calls by dose curve; note: potency is the fitted concentration of half-maximal effect); settings: SK-N-SH neuroblastoma cell viability qHTS
Summary of the method: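 qHTS cytotoxicity: CellTiter-Glo ATP luminescence after 40 h compound exposure of human neuroblastoma SK-N-SH cells at 37 °C. AC50 derived by Hill-equation fitting, with DMSO as basal and 100 uM tamoxifen as full inhibition.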

[13] = molecular target: Glucocorticoid receptor (Homo sapiens) (UniProt P04150); experiment: GR-GFP Redistribution (AID 450;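 active = compounds whose dose series gives a full or clear partial fitted curve of increased nuclear translocation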; note: potency is the fitted concentration of half-maximal effect); settings: U2OS GR-GFP nuclear translocation, laser cytometry, 2 h
[14] = Cell Viability - N2a (AID 540; active = well fitted curve in the direction sought with a large enough effect; an effect the other way counts as inactive or inconclusive;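 note: plate controls were DMSO alone for no effect and tamoxifen control for full effect; nearly all actives have a fitted effect of over 45% in size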); settings: N2a mouse neuroblastoma cell viability; activity change, negative = cytotoxicity: at 92.2 µM (top of the series)
Summary of the method: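 First, 1500 N2a cells per well incubate 5 hr at 37 °C; next, compounds are added and incubated 40 hr at 37 °C; finally CellTiter-Glo is added and luminescence read after 20 min, with AC50 derived by Hill modeling.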

[15] = Cell Viability - NIH 3T3 (AID 541; active = well fitted curve in the direction sought with a large enough effect; an effect the other way counts as inactive or inconclusive;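 note: plate controls were DMSO alone for no effect and tamoxifen positive control for full effect; nearly all actives have a fitted effect of over 25% in size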); settings: NIH 3T3 cell viability, qHTS; at 92.2 µM (top of the series)
Summary of the method: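 AC50 values reflect concentration-dependent loss of intracellular ATP in NIH 3T3 cells after 40 hr treatment in complete culture medium, quantified by luciferase-based luminescence.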

[16] = Cell Viability - HUV-EC-C (AID 542; active = well fitted curve in the direction sought with a large enough effect; an effect the other way counts as inactive or inconclusive; note: % is set by controls: 0 for no effect and ±100 for the full control effect; nearly all actives have a fitted effect of over 35% in size)
Summary of the method: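 Decrease in cellular ATP, quantified by luciferase luminescence, reflects toxicity in normal human vascular endothelial HUV-EC-C cells given compound for 40 hr in complete culture medium. Values are AC50s from concentration-response curves.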

[17] = Cell Viability - H-4-II-E (AID 543; active = well fitted curve in the direction sought with a large enough effect; an effect the other way counts as inactive or inconclusive; note: % is set by controls: 0 for no effect and ±100 for the full control effect; nearly all actives have a fitted effect of over 35% in size)
Summary of the method: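 Here, cytotoxicity is measured in the rat hepatoma line H-4-II-E as loss of intracellular ATP after 40 hr compound treatment, detected by luciferase luminescence.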

[18] = Cell Viability - SH-SY5Y (AID 544; active = well fitted curve in the direction sought with a large enough effect; an effect the other way counts as inactive or inconclusive;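 note: 0% = DMSO alone and -100% = 100 µM tamoxifen; nearly all actives have a fitted effect of over 55% in size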); settings: SH-SY5Y neuroblastoma cell viability; viability change, negative = cytotoxic: at 92.2 µM (top of the series)
Summary of the method: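 Cytotoxicity is scored as a concentration-dependent fall in intracellular ATP in human SH-SY5Y cells treated 40 hr in complete culture medium. Potency is expressed as AC50 from a Hill equation fit.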

[19] = Cell Viability - Mesenchymal (AID 546; active = well fitted curve in the direction sought with a large enough effect; an effect the other way counts as inactive or inconclusive;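 note: cells exposed to compound for 40 hours before reading; 0% = DMSO only and -100% = 100 µM tamoxifen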); settings: mesenchymal cells viability, qHTS; activity change, negative = cytotoxicity: at 91.7 µM (top of the series)
Summary of the method: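 Human kidney mesenchymal cells from normal renal glomeruli, 1000 cells/well, rested 5 hr at 37 °C, then treated 40 hr at 37 °C in complete medium. Cellular ATP read by CellTiter-Glo luminescence; AC50 from Hill-equation fits.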

Sequence of 3',5'-cyclic-AMP phosphodiesterase 4B (Homo sapiens) (Q07343 whole entry, looked up): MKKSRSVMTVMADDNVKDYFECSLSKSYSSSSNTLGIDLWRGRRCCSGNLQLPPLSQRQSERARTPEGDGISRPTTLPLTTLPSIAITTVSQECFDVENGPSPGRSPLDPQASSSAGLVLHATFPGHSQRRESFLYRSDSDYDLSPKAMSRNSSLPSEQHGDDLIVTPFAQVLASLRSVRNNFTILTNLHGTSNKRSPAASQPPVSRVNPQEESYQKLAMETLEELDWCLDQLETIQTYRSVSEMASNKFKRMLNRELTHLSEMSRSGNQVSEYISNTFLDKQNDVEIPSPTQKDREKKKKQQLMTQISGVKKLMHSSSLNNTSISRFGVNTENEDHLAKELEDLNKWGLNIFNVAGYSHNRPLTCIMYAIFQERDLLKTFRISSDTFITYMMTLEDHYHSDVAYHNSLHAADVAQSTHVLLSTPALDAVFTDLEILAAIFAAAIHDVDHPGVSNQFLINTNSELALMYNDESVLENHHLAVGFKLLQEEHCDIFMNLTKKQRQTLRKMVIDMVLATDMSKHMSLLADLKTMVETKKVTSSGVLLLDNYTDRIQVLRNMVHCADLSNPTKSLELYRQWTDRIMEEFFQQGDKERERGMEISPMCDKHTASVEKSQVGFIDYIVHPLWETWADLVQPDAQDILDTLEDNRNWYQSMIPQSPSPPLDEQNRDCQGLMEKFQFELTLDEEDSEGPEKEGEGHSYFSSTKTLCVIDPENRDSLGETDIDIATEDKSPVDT
Sequence of Cytochrome P450 1A2 (Homo sapiens) (P05177 whole entry, looked up): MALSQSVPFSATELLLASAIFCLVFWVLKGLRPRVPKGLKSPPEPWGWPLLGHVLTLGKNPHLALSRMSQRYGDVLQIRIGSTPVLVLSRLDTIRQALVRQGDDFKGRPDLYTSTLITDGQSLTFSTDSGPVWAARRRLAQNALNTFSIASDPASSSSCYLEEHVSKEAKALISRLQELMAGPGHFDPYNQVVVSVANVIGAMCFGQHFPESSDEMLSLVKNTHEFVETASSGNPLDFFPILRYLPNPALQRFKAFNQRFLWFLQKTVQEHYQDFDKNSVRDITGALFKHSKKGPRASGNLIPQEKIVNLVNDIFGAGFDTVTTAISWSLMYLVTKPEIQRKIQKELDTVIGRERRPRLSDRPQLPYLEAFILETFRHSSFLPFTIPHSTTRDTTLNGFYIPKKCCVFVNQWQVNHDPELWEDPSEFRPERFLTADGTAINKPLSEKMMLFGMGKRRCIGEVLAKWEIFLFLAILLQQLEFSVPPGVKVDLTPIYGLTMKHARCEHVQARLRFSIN
Sequence of Glucocorticoid receptor (Homo sapiens) (P04150 whole entry, looked up): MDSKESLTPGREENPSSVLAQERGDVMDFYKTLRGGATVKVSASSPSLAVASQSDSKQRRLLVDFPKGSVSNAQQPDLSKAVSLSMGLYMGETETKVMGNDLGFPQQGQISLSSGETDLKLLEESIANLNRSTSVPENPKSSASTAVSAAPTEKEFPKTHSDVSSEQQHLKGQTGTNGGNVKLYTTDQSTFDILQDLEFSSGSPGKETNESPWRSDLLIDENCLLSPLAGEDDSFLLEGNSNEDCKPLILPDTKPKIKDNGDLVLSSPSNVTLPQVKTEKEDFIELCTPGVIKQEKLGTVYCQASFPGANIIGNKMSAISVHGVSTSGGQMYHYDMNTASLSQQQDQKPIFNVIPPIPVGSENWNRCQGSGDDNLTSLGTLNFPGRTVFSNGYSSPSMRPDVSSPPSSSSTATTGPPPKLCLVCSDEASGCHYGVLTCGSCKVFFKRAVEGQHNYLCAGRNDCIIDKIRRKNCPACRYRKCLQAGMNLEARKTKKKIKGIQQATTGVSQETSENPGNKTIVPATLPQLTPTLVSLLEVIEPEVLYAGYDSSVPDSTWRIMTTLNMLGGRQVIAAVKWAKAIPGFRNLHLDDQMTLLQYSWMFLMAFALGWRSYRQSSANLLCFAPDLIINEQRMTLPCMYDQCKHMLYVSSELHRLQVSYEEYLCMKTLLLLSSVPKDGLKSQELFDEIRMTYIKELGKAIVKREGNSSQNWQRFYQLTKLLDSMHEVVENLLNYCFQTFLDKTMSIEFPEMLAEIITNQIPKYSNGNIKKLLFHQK

CCN(CC)CCNC(=O)c1ccc(N)cc1
inactive: outcome [1] | outcome [2] | activity, negative = inhibition ([3]; at 17.2 µM (top of the series)) 5.34% and 0.638% | activity, negative = inhibition ([3]; at 38 µM (top of the series)) 3.95% | outcome [4] | outcome [5]

CC(=O)c1ccc(S(=O)(=O)NC(=O)NC2CCCCC2)cc1
inactive: outcome [1] | Potency [6] | Potency [7] > 92 µM | Potency [8] > 92 µM | Potency [9] > 92 µM | Potency [10] > 92 µM | Potency [11] > 92 µM | Potency [12] > 92 µM | outcome [2] | activity, negative = inhibition ([3]; at 17.2 µM (top of the series)) -1.46% | activity, negative = inhibition ([3]; at 38 µM (top of the series)) -26.2% | Potency [13] > 46 µM and > 20.6 µM | outcome [4] | Potency [14] | activity change, negative = cytotoxicity [15] -15.1% | Potency [16] | Potency [17] | Potency [18] | Potency [19] | outcome [5]

NC(N)=Nc1nc(CSCC/C(N)=N/S(N)(=O)=O)cs1
inactive: outcome [1] | outcome [2] | activity, negative = inhibition ([3]; at 17.2 µM (top of the series)) 12% and 11.5% | activity, negative = inhibition ([3]; at 38 µM (top of the series)) 1.63% | Potency [13] > 46 µM and > 20.6 µM | outcome [4] | outcome [5]

C[C@@H](O)[C@H]1C(=O)N2C(C(=O)O)=C(S[C@@H]3CN[C@H](C(=O)N(C)C)C3)[C@H](C)[C@H]12
inactive: outcome [1] | Potency [6] | outcome [2] | activity, negative = inhibition ([3]; at 17.2 µM (top of the series)) -18.6% | Potency [13] > 20.6 µM | outcome [4] | outcome [5]

O=C1C[C@@H](c2ccc(O)cc2)Oc2cc(O)cc(O)c21
inactive: outcome [1] | outcome [2] | activity, negative = inhibition ([3]; at 17.2 µM (top of the series)) 0.762% | Potency [13] > 20.6 µM and > 46 µM | outcome [4] | outcome [5]

COc1cccc(-c2cc(=O)c3ccccc3o2)c1N
active: Potency [6] 3.16 µM and 200 nM
inactive: outcome [2] | Potency [13] > 46 µM | outcome [4] | outcome [5]

COc1ccc2c3c1OC1C[C@@H](O)C=C[C@@]31CCN(C)C2 (stereo partly specified)
inactive: outcome [1] | outcome [2] | activity, negative = inhibition ([3]; at 17.2 µM (top of the series)) 12.6% | Potency [13] > 20.6 µM | outcome [4] | outcome [5]

CS(=O)c1ccc(-c2nc(-c3ccc(F)cc3)c(-c3ccncc3)[nH]2)cc1 (stereo unspecified)
inactive: Potency [13] > 46 µM
active: Potency [6] 631 nM and 3.98 µM

O=c1cc(-c2ccccc2)oc2cc(O)c(O)c(O)c12
active: Potency [6] 398 nM and 501 nM
inactive: Potency [13] > 46 µM | outcome [4] | outcome [5]

CN(C)CCC(c1ccccc1)c1ccccn1 (stereo unspecified)
inactive: Potency [7] > 92 µM | Potency [8] > 92 µM | Potency [9] > 92 µM | Potency [10] > 92 µM | Potency [11] > 92 µM | Potency [12] > 92 µM | outcome [4] | Potency [14] | activity change, negative = cytotoxicity [15] -2.83% | Potency [16] | Potency [17] | Potency [18] | Potency [19]

CC(C)[C@H](CO)Nc1nc(Nc2ccc(C(=O)O)c(Cl)c2)c2ncn(C(C)C)c2n1
inactive: Potency [6] | Potency [13] > 46 µM | outcome [4]

CC1(C)CCC2=C(O1)c1ccccc1C(=O)C2=O
inactive: Potency [13] > 46 µM | outcome [4] | outcome [5]
active: Potency [6] 3.98 µM

O=c1[nH]cnc2c1ncn2[C@H]1CC[C@@H](CO)O1
inactive: Potency [7] > 92 µM | Potency [8] > 92 µM | Potency [9] > 92 µM | Potency [10] > 92 µM | Potency [11] > 92 µM | Potency [12] > 92 µM | Potency [14] | activity change, negative = cytotoxicity [15] 6.95% | Potency [16] | Potency [17] | Potency [18] | Potency [19]

COc1ccc(Cc2nccc3cc(OC)c(OC)cc23)cc1OC
active: Potency [6] 25.1 µM and 10 µM and 31.6 µM
inactive: outcome [4]

CC(C(=O)O)c1ccc(-c2ccccc2)c(F)c1 (stereo unspecified)
inactive: outcome [1] | outcome [2] | activity, negative = inhibition ([3]; at 17.2 µM (top of the series)) -6.1% | Potency [13] > 20.6 µM
